The source made the active and inactive calls. How the source made its calls: active means hit-call score of the fitted dose curve at least 0.9, where 1 is the maximum; inactive means score below 0.9.
Columns and labels:
Conditions in all cases: mRNA level, 48 h; actives raise or lower the signal
CYP4A11 (gene 1579) = assay: LTEA_HepaRG_CYP4A11: Life Technologies and Expression Analysis (LTEA) Assay for CYP4A11 using HepaRG (AID 2283486)
Description: (§1) LTEA_HepaRG is a cell based, multiplexed-readout assay that uses HepaRG, a human liver cell line, with measurements taken at 48 hours after chemical dosing on a 96-well plate.LTEA_HepaRG_CYP4A11 is one of 102 assay component(s) measured in the LTEA HepaRG cell culture assay. It is a marker of NR mediated metabolism.Data from the assay component LTEA_HepaRG_CYP4A11 was analyzed into 1 endpoint. This assay endpoint, LTEA_HepaRG_CYP4A11, was analyzed with bidirectional fitting relative to DMSO as the negative control and baseline of activity. Using a type of inducible reporter, measures of mRNA induction for gain or loss-of-signal activity can be used to understand regulation of transcription factor activity. To generalize the intended target to other relatable targets, this assay endpoint is annotated to the cyp intended target family, where the subfamily is xenobiotic metabolism.
(§2) A total of 1060 chemcials from the ToxCast library were tested in eight-point concentration-response experiments. Cell culture and cytotoxicity assays were conducted at Thermo Fisher Scientific's Custom Services facility (Madison, WI). A single lot of human HepaRG cells (Thermo Fisher Scientific, Frederick, MD) was used for the cell culture experiments. 96-well format collagen type I coated plates of human HepaRG cells were prepared using established methods. Briefly, cryopreserved HepaRG cells were thawed, plated at a density of approximately 100,000 cells/well in HepaRG Thaw, Plate, and General Purpose media (HPRG770, Thermo Fisher Scientific), and incubated for 48 hours. […] Fluidigm's 96.96 Dynamic ArrayTM (Fluidigm, Amsterdam, the Netherlands) technology was used for gene expression analyses by quantitative reverse transcription polymerase chain reaction (qRT-PCR, performed by Quintiles/Expression Analysis, Durham, NC)89. […]

[1] = read-out: Cytochrome P450 3A4 (Homo sapiens) (UniProt P08684); assay: LTEA_HepaRG_CYP3A4: Life Technologies and Expression Analysis (LTEA) Assay for CYP3A4 using HepaRG (AID 2283487)
Description: as §1, with “plate.LTEA_HepaRG_CYP3A4” for “plate.LTEA_HepaRG_CYP4A11”, “LTEA_HepaRG_CYP3A4” for “LTEA_HepaRG_CYP4A11”, “LTEA_HepaRG_CYP3A4,” for “LTEA_HepaRG_CYP4A11,”
as §2

[2] = read-out: DNA damage-inducible transcript 3 (DDIT3), DDIT3 (gene 1649); assay: LTEA_HepaRG_DDIT3: Life Technologies and Expression Analysis (LTEA) Assay for DNA damage-inducible transcript 3 (DDIT3) using HepaRG (AID 2283488)
In short: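 DDIT3 transcript was quantified by qRT-PCR with ACTB/GAPDH/POLR2A normalization after 48 h chemical treatment of differentiated HepaRG cells in 0.5% DMSO. Dosing was eight-point, half-log, top 100 uM, duplicate wells. Curves fitted bidirectionally versus DMSO.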

[3] = read-out: Pro-epidermal growth factor (Homo sapiens) (UniProt P01133); assay: LTEA_HepaRG_EGF: Life Technologies and Expression Analysis (LTEA) Assay for Epidermal growth factor (EGF) using HepaRG (AID 2283489)
In short: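 HepaRG, 48 h dosing, 100 uM top, half-log x8, 0.5% DMSO. Readout: TaqMan qRT-PCR (Fluidigm array), housekeeping-normalized. Gain or loss of signal fit vs DMSO.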

[4] = read-out: Early growth response protein 1 (EGR1) transcription factor, EGR1 (gene 1958); assay: LTEA_HepaRG_EGR1: Life Technologies and Expression Analysis (LTEA) Assay for Early growth response protein 1 (EGR1) transcription factor using HepaRG (AID 2283490)
In short: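 EGR1 transcript levels quantified by qRT-PCR (Fluidigm arrays) against three housekeeping genes after 48 h chemical exposure of HepaRG cells. Eight-point half-log series topping at 100 uM, 0.5% DMSO vehicle, analyzed for gain or loss.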

[5] = read-out: Ezrin (EZR), EZR (gene 7430); assay: LTEA_HepaRG_EZR: Life Technologies and Expression Analysis (LTEA) Assay for Ezrin (EZR) using HepaRG (AID 2283491)
In short: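 Read-out is EZR transcript level by qRT-PCR, normalized to three housekeeping genes and fitted bidirectionally against the DMSO control. Human HepaRG cells received test chemicals for 48 h at eight half-log concentrations up to 100 uM in 0.5% DMSO.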

[6] = read-out: Cytochrome P450 3A7 (Homo sapiens) (UniProt P24462); assay: LTEA_HepaRG_CYP3A7: Life Technologies and Expression Analysis (LTEA) Assay for CYP3A7 using HepaRG (AID 2283492)
In short: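 Human HepaRG liver cells, 48 h post-plating, switched to serum-free induction medium and exposed in duplicate for 48 h. Dosing: 100 uM top, half-log dilutions, 8 points, 0.5% DMSO vehicle. Read-out: CYP3A7 mRNA, gain or loss fitted against DMSO baseline.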

CYP3A5 (gene 1577) = assay: LTEA_HepaRG_CYP3A5: Life Technologies and Expression Analysis (LTEA) Assay for CYP3A5 using HepaRG (AID 2283493)
In short: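 mRNA levels were quantified by qRT-PCR on Fluidigm arrays and normalized to three housekeeping genes. Differentiated HepaRG cells received 48 h exposure (top 100 uM, half-log steps, 0.5% DMSO vehicle, duplicate); bidirectional fitting versus DMSO.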

[7] = read-out: Fatty Acid-Binding Protein 1 (FABP1), FABP1 (gene 2168); assay: LTEA_HepaRG_FABP1: Life Technologies and Expression Analysis (LTEA) Assay for Fatty Acid-Binding Protein 1 (FABP1) using HepaRG (AID 2283494)
In short: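 FABP1 expression by TaqMan qRT-PCR, normalised to three housekeeping genes, in HepaRG cells after 48 h chemical treatment. Eight-point half-log series topping at 100 uM in 0.5% DMSO, duplicates; gain or loss fitted relative to vehicle.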

[8] = read-out: Cytochrome P450 4A22 (Homo sapiens) (UniProt Q5TCH4); assay: LTEA_HepaRG_CYP4A22: Life Technologies and Expression Analysis (LTEA) Assay for Cytochrome P450 4A22 (CYP4A22) using HepaRG (AID 2283495)
In short: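 Readout is CYP4A22 transcript induction or loss, quantified by qRT-PCR and normalized to ACTB, GAPDH and POLR2A. Human HepaRG cells receive test chemicals for 48 h at eight half-log concentrations from 100 uM in 0.5% DMSO.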

Measured: outcome

Cytochrome P450 3A7 (Homo sapiens), sequence (P24462 whole entry, looked up): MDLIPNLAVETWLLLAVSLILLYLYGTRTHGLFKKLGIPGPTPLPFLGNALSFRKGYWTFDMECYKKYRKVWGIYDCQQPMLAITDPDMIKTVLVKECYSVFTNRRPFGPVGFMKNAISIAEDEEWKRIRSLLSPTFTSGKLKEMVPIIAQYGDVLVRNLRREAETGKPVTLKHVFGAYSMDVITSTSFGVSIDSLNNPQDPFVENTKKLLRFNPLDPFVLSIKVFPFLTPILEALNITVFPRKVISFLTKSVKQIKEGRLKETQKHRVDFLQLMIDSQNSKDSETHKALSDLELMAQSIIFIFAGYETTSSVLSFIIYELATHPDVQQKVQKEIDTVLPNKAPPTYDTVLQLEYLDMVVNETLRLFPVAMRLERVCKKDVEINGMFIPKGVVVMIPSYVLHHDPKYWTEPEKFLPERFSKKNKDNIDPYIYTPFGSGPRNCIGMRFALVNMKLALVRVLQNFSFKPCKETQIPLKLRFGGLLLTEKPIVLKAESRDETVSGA
Cytochrome P450 3A4 (Homo sapiens), sequence (P08684 whole entry, looked up): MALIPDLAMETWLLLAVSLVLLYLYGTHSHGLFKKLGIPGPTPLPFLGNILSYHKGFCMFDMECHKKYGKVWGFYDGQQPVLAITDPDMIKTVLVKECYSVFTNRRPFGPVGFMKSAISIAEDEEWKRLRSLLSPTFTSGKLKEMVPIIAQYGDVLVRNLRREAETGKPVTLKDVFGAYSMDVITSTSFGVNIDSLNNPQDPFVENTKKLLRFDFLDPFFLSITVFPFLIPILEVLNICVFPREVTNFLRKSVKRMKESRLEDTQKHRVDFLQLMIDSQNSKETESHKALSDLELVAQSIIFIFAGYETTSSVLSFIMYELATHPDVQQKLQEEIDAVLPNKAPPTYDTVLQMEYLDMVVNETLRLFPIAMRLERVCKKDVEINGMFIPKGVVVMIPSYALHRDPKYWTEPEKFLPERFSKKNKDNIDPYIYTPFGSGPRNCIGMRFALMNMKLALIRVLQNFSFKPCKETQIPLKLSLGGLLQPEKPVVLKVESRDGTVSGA

Nc1ccc(C(=O)O)cc1
inactive: all assays above

Cc1ccc([N+](=O)[O-])cc1N
inactive: all assays above

C1CNCCN1
inactive: all assays above
